This is an account of results in PubChem BioAssay.

Activity calls are given as the source filed them. Unless noted, no rule for the calls is given here.

The nature of assay [1]: compounds binding Alexa647 anti-His antibody – biochemical, small-molecule microarray, 635 nm fluorescence, artefact control for SMM control protein annotation, primary screen (AID 1128).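 Also: score merges feature fluorescence with signal-to-noise for each printed compound spot.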 Particulars: higher = more signal.
In assay [2] the test system is Human papillomavirus type 1a E7 protein (residues 1-88). As to the kind of experiment: HPV1a E7 small-molecule binders, primary screen, biochemical, small-molecule microarray, residues 1-88, 635 nm (AID 1129). Conditions: small-molecule microarray binding, fluorescence 635 nm; higher = more signal.
Assay [3] deals with Focal adhesion kinase 1 (Homo sapiens) (UniProt Q05397). As to the kind of experiment: PTK2 protein binding on printed compound slides – biochemical, small-molecule microarray, 635/667 nm fluorescence, BSA, DTT, primary screen (AID 1130).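 Also: composite of spot emission at 667 nm and signal to noise over triplicate slides.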 Particulars: 635 nm fluorescence, higher = more signal.
For assay [4], the system named is Fibrinogen (Alexa647-labelled). As to the kind of experiment: Alexa647-fibrinogen binding to printed small molecules – biochemical, small-molecule microarray, 635/667 nm fluorescence, artefact control for SMM control-protein annotation, profiling panel (AID 1131).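 Also: z-score merges 667 nm fluorescence with per-spot signal-to-noise over triplicate slides.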 Particulars: fibrinogen-A647 binding fluorescence, higher = more signal.
Assay [5] concerns the target Follistatin (Homo sapiens) (UniProt P19883). In words: FST protein binding to printed compounds – biochemical, small-molecule microarray, 635/667 nm fluorescence, primary screen (AID 1132). Particulars: 635 nm fluorescence, higher = more signal.
The target of assay [6] is Fibroblast growth factor 2 (Homo sapiens) (UniProt P09038). In words: basic fibroblast growth factor binding to printed compounds – biochemical, small-molecule microarray, 635/667 nm fluorescence, primary screen (AID 1133). Conditions: FGF2, fluorescence 635/667, higher = more signal.
The nature of assay [7]: JC-1 mitochondrial potential readout, lung cancer cells – cell-based, A549, JC-1 fluorescence, basal, 24 h, 100 nL, profiling panel (AID 1138).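 Also: A549 lung adenocarcinoma cells under basal conditions with no added stimulus; test concentration not given here.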 Particulars: higher = more signal.
In assay [8] the test system is Lefty1. In words: Lefty1 protein binding to printed compounds – biochemical, small-molecule microarray, 635/667 nm fluorescence, primary screen (AID 1139). Particulars: fluorescence 635/667, higher = more signal.
In assay [9] the test system is wheat germ agglutinin (Triticum aestivum), Alexa647-labelled. As to the kind of experiment: Alexa647-WGA lectin binding to printed small molecules – biochemical, small-molecule microarray, 635/667 nm fluorescence, artefact control for SMM control-protein annotation, profiling panel (AID 1140).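 Also: score merges 667 nm feature emission with signal to noise over triplicate slides.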 Conditions: WGA-A647 binding, 635 nm fluorescence, higher = more signal.
For assay [10], the target named is Luciferin 4-monooxygenase (Photinus pyralis) (UniProt P08659). As to the kind of experiment: inhibition of purified Photinus pyralis luciferase – biochemical, luminescence, purified enzyme, 2006 set, primary screen (AID 1141).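 Also: cell-free assay with purified firefly luciferase at 100 ng per well in PBS; test concentration not given here.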 Conditions: purified firefly luciferase, SteadyGlo luminescence, 30 min; higher = more signal, called active from +8 up or from −8 down.
The subject of assay [11] is Wnt5a (protein binding on small-molecule microarray). As to the kind of experiment: small molecules binding Wnt5a protein – biophysical, small-molecule microarray, 635/667 nm fluorescence, primary screen (AID 1142).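 Also: fluorescence read at 667 nm with signal to noise per printed feature.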 Conditions: 635 nm fluorescence, higher = more signal.
Assay [12] in a line: ATP-based viability of Huh7 replicon cells – cell-based, CellTiter-Glo luminescence, basal, 48 h, cytotoxicity control for HCV replication inhibitor project, primary screen (AID 1143).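 Also: Huh7 hepatoma cells carrying a hepatitis C replication reporter with no stimulus; test concentration not given here.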 Conditions: higher = more signal, called active from +8 up or from −8 down. Background: A replicon is a self-replicating genome or part of one, used to study replication in cells.
A short description of assay [13]: Pseudomonas biofilm growth suppression – PAO1 strain, BacTiter-Glo luminescence, LB-PBS, primary screen (AID 1144). Conditions: P. aeruginosa PAO1 biofilm, 12 h, higher = more signal.
Assay [14] is described as follows: basal CRE-LacZ reporter activity in PC12 – cell-based, unstimulated, primary screen (AID 1145). Particulars: no forskolin, luminescence, 4.5 h, higher = more signal, called active from +8 up or from −8 down.
The nature of assay [15]: forskolin-driven CRE-LacZ activity in PC12 – cell-based, CRE-LacZ reporter, forskolin-stimulated, primary screen (AID 1146).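 Also: PC12 cells with 6xCRE LacZ reporter stimulated by forskolin 10 µM; beta-galactosidase reporter signal reflecting CREB driven transcription.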 Particulars: luminescence, 4.5 h, higher = more signal, called active from +8 up or from −8 down.
Assay [16] concerns the target Streptavidin (Streptomyces avidinii) (UniProt P22629). In words: compounds binding control protein streptavidin – biophysical, small-molecule microarray, 635/667 nm fluorescence, artefact control for SMM compound annotation, primary screen (AID 1147).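 Also: signal reflects streptavidin binding to arrayed compounds as a control protein.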 Conditions: higher = more signal.
Assay [17] is described as follows: probe aInhba binding on compound microarray – biochemical, small-molecule microarray, 635/667 nm fluorescence, primary screen (AID 1148).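 Also: score merges 667nm spot fluorescence with signal-to-noise for antibody binding to printed compounds.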 Particulars: higher = more signal.
Assay [18] has as its target Torsin-1A (Homo sapiens) (UniProt O14656). As to the kind of experiment: TOR1A wild-type binding on microarray – cell lysate, small-molecule microarray, lysate, 635/667 nm, primary screen (AID 1149). Particulars: COS7 hTOR1A-WT lysate, 635 nm fluorescence, higher = more signal.
For assay [19] the target is unchanged. As to the kind of experiment: torsin A mutant lysate binding on microarrays – cell lysate, small-molecule microarray, COS7 lysate, 635/667 nm fluorescence, primary screen (AID 1150).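 Also: score pools 667 nm emission and signal to noise measuring lysate protein binding.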 Conditions: COS7 hTOR1A mutant lysate, 635 nm fluorescence, higher = more signal.
Assay [20] has as its system Sonic hedgehog protein (Shh). As to the kind of experiment: Sonic hedgehog microarray binding compounds – biochemical, small-molecule microarray, 635/667 nm fluorescence, primary screen (AID 1151).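 Also: Shh protein binding to compounds spotted on small-molecule microarray slides; score combines spot fluorescence intensity with signal-to-noise across triplicate slides.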 Particulars: 635 nm fluorescence, higher = more signal.

Fibroblast growth factor 2 (Homo sapiens), sequence (P09038 whole entry, looked up): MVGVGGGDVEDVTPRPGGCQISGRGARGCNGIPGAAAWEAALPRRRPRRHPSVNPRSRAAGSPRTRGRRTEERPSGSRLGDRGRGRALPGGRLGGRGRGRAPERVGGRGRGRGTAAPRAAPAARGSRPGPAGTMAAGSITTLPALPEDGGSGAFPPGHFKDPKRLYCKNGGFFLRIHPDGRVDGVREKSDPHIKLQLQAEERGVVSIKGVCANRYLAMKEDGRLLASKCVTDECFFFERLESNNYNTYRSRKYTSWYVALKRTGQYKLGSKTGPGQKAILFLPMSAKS
Follistatin (Homo sapiens), sequence (P19883 whole entry, looked up): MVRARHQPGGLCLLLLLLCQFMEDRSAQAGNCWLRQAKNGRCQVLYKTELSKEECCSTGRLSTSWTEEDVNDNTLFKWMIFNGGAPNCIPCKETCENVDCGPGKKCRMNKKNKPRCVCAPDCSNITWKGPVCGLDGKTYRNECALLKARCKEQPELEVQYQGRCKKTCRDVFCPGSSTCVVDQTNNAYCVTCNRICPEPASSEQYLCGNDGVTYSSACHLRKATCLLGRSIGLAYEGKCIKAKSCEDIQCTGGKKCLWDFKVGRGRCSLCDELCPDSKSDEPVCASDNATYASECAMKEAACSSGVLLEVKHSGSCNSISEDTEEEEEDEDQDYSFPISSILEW
Luciferin 4-monooxygenase (Photinus pyralis), sequence (P08659 whole entry, looked up): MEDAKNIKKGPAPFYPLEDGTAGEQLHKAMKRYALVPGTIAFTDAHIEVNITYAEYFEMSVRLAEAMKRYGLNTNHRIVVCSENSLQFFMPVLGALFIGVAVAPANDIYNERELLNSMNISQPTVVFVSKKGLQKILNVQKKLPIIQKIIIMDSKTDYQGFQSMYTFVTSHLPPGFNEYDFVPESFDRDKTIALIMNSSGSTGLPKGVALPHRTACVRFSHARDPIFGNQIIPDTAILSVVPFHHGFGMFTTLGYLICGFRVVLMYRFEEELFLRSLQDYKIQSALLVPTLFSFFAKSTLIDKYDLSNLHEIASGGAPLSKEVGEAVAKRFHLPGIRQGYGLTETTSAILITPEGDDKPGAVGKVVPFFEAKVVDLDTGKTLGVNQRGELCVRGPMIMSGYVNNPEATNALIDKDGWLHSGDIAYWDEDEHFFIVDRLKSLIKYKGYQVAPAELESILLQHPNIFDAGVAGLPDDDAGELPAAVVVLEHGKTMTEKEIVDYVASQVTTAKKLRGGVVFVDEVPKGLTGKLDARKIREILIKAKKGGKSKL
Torsin-1A (Homo sapiens), sequence (O14656 whole entry, looked up): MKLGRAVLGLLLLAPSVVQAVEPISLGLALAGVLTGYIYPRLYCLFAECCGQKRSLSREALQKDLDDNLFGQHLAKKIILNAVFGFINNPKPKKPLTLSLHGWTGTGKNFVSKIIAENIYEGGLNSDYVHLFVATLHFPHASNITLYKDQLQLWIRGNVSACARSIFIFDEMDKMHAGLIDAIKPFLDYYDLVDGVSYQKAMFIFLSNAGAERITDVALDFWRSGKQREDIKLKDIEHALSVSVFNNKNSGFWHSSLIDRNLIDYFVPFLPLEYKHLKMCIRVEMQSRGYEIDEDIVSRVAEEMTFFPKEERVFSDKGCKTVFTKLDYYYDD
Streptavidin (Streptomyces avidinii), sequence (P22629 whole entry, looked up): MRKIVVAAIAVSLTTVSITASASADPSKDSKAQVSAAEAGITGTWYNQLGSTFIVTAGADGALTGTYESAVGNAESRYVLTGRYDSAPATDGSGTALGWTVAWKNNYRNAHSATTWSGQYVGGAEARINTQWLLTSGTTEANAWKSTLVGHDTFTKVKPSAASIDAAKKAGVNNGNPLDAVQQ
Focal adhesion kinase 1 (Homo sapiens), sequence (Q05397 whole entry, looked up): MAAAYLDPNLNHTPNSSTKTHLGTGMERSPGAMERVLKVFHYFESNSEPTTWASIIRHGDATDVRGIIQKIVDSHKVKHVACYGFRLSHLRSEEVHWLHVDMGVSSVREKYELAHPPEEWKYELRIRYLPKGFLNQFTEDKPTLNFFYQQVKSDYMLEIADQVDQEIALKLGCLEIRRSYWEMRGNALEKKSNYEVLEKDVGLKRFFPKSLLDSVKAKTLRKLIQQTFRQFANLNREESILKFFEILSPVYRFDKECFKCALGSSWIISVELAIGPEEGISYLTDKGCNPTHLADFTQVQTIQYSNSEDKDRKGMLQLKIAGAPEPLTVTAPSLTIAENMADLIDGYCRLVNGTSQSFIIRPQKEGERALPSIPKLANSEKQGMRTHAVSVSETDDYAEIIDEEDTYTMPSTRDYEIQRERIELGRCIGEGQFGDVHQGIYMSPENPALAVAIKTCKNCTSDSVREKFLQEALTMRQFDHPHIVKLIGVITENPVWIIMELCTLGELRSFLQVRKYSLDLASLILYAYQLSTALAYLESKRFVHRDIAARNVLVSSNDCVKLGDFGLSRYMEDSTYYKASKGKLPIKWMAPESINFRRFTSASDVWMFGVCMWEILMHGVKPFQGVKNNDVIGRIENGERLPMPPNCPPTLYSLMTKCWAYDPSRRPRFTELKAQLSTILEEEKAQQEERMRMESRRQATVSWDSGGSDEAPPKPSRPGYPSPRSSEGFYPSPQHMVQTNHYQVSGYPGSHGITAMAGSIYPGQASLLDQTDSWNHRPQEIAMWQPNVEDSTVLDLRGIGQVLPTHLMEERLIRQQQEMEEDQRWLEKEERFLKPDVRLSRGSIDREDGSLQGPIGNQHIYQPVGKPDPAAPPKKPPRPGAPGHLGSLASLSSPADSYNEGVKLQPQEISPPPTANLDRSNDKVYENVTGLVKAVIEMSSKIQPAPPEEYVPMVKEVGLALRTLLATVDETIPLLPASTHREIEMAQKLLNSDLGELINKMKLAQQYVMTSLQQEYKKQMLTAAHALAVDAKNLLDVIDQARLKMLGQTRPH

For `COCCCNC(=O)[C@@]1(Cc2ccccc2I)c2ccccc2C(=O)N(Cc2ccccc2OC)[C@H]1c1ccc(CO)cc1`, the composite z-score is 3.03 in assay [1]; 1.18 in assay [2]; 0.0958 in assay [3]; 0.198 in assay [4]; -0.268 in assay [5]; -0.39 in assay [6]. In addition, the composite z-score is -1.26 in assay [8]; 0.214 in [9]; -0.43 in assay [11]; -0.67 in assay [16]; -0.162 in assay [17]; 0.884 in assay [18]. Besides, the composite z-score was 0.431 in assay [19] and -0.845 in [20]. For the same molecule, the z-score in [7] is 1.93; in [10], -0.773 (inactive); in assay [12] it was -3.39 (inactive); in assay [13] it was 0.767 (inactive); in [14], 0.531 (inactive); in assay [15], -0.797 (inactive).

Take `[N-]=[N+]=Nc1ccccc1C[C@]1(C(N)=O)COC(c2ccc(OCCCO)cc2)=N1`: the composite z-score in [1] is 0.809; in assay [2], -0.835; in assay [3], 0.214; in assay [4], -0.445; in assay [5], 0.91; in assay [6], -0.261. Moreover, the composite z-score in [8] was -0.954; in assay [9], 0.99; in [11], 0.131; in assay [16], 0.559; in [17], 0.285; in assay [18], 0.517. The composite z-score was 1.21 in assay [19] and -0.567 in assay [20]. In addition, the z-score in [7] was -0.566; in [10] it was -8.73 (active); in [12], -3.62 (inactive); in [13], -1.16 (inactive); in assay [14], 1.33 (inactive); in assay [15] it was -1.31 (inactive).

With `COc1ccc(NN2C(C(O)c3ccc(F)cc3)C=CC3C(=O)N(C4CCCCC4)C(=O)C32)cc1` (stereo not given), the composite z-score was 0.683 in assay [1]; 1.25 in assay [2]; 0.382 in assay [3]; 0.997 in assay [4]; 1.15 in [5]; 0.314 in [6]. Moreover, the composite z-score in assay [8] is 0.174; in assay [9], 1.14; in assay [11] it was 0.0942; in assay [16], 1.58; in assay [17] it was 0.112; in assay [18] it was 0.638. Besides, the results for the composite z-score in assay [19] and in [20] were 0.197 and 0.244, respectively. For the same molecule, the z-score was -0.462 in assay [7]; 0.613 (inactive) in assay [10]; -0.591 (inactive) in assay [12]; -0.796 (inactive) in assay [13]; 1.24 (inactive) in assay [14]; 1.08 (inactive) in [15].

Consider `C[C@]1(C(=O)O)c2ccccc2C(=O)N(Cc2cc(C(F)(F)F)cc(C(F)(F)F)c2)[C@H]1c1ccc(CO)cc1`, for which the composite z-score in assay [1] is -0.41; in assay [2] it was -0.129; in [3] it was 0.0797; in assay [4], 0.844; in assay [5], 0.82; in assay [6], -0.354. Also, the composite z-score in assay [8] is 1.02; in [9], 0.861; in assay [11], 0.0785; in [16], 1.41; in assay [17], 0.0227; in [18], -0.652. Besides, the composite z-score was -0.113 in assay [19] and 1.64 in [20]. Further, the z-score in assay [7] was -0.401; in [10], 1.01 (inactive); in [12], 0.104 (inactive); in assay [13], -0.518 (inactive); in [14] it was 0.531 (inactive); in assay [15], 0.165 (inactive).

For `COCCOC(=O)N1C(=O)[C@@]2(c3cc(C#CCC(C(=O)OC)C(=O)OC)ccc31)[C@H](c1ccc(O)cc1)N1[C@H](c3ccccc3)[C@H](c3ccccc3)OC(=O)[C@H]1[C@@H]2C(=O)N1CCc2cc(OC)c(OC)cc2C1`, the composite z-score in assay [1] amounted to 2.46; in assay [2], 1.2; in assay [3] it was 0.362; in [4] it was 0.741; in [5], 1.27; in [6], 1.26. In addition, the composite z-score in assay [8] is 0.633; in assay [9] it was 0.801; in assay [11] it was 0.227; in [16], -0.341; in assay [17] it was 0.0714; in assay [18] it was 0.0553. Besides, the results for the composite z-score in assay [19] and in [20] were 0.391 and 1.31, respectively. For the same molecule, the z-score in [7] was 0.627; in assay [10], -1.05 (inactive); in [12], -0.233 (inactive); in assay [13], 0.12 (inactive); in [14], 0.0384 (inactive); in assay [15] it was 0.118 (inactive).
